TEAD-YAP block: TEAD-YAP interaction inhibition, primary screen, TEAD-YAP interaction inhibitor project, luminescence, HEK-TIYL cells; TEAD-Gal4/YAP UAS-luciferase luminescence; inhibition, % at 9.12 µM; hit rate 1.4% among 640,000; in the data active means inhibition above about 32%;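 further: 0% = median of test compound wells and 100% = reference inhibitor wells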
GPR151 activ: activators of human GPR151, primary screen, cell-based, PathHunter beta-arrestin, luminescence; PathHunter beta-arrestin GPR151 cells; hit rate 1% among 650,000; activation, % at 11.2 µM; AID 1508602, 2020; in the data active means activation above about 4.9%;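 further: 0% = median of compound wells and 100% = cells with positive control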
MITF inh: MITF inhibitors, primary screen, biochemical, AlphaScreen, human; Microphthalmia-associated transcription factor (Homo sapiens), O75030; AlphaScreen MITF homodimerization, bead proximity signal; inhibition, % at 2.6 µM; hit rate 0.91% among 650,000; in the data active means inhibition above about 50%;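 further: 0% = vehicle wells with protein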
Target sequence (O75030 whole entry, looked up): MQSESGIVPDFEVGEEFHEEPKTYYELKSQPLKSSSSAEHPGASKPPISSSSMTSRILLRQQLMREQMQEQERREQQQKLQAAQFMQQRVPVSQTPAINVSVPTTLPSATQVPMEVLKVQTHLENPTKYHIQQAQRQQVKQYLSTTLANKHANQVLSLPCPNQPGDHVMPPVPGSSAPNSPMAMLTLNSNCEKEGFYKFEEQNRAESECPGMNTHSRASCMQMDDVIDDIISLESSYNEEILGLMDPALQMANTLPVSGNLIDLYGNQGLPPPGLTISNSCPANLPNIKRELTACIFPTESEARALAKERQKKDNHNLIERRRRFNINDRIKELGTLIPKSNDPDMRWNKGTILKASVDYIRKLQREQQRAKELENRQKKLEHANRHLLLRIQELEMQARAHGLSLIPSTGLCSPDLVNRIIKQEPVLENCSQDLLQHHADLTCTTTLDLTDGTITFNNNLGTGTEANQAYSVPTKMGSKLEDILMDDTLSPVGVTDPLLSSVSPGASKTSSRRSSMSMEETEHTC
FBW7 act: FBW7 E3 ligase activators, primary screen, biochemical, AlphaScreen, human; AlphaScreen FBW7–phospho-cyclin E peptide binding, activator screen; hit rate 0.13% among 650,000; normalized activity (activation), % at 26.1 µM; F-box/WD repeat-containing protein 7 (Homo sapiens), Q969H0; in the data active means normalized activity above about 1.9%;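 further: purified mutant Fbw7 with reduced substrate affinity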
GPR151 confirm: GPR151 activators, triplicate retest, confirmation, cell-based, PathHunter beta-arrestin, luminescence; activation, % at 11.2 µM; GPR151 PathHunter beta-arrestin cells, 90 min; % of EA-reagent control over plate median; 6,700 tested, under 10 active; shares compounds with GPR151 activ;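 active means mean percent activation across replicates above the confirmation screen cutoff of 4.91%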
GPR119 ag: GPR119 activators in beta-arrestin cells, counter-screen for GPR151 activator project, cell-based, PathHunter beta-arrestin, luminescence, triplicate | shares compounds with GPR151 activ | activation, % at 11.2 µM | hit rate 0.3% among 6,700 | AID 1508611, 2020 | 90 min; 0 = compound-well median, 100 = enzyme-acceptor control;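 active means mean percent activation in the counterscreen above 29.09%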;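 further: counterscreen on off-target GPR119 to flag nonselective hits from the GPR151 activator screen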
An asterisk follows results filed as active; nt = no result given. Shown are actives, neighbours in structure and some others; about 3.4% of the full set was active somewhere.

SMILES | TEAD-YAP block | GPR151 activ | MITF inh | FBW7 act | GPR151 confirm | GPR119 ag
CCOC(=O)c1ccc(NC(=O)C(C)N(c2ccc(C)c(C)c2)S(C)(=O)=O)cc1 (stereo unspecified) | -8.3 | 5.1* | -3.3 | 0.0 | 0.3 | 13.2
CN1CCN(C(=O)c2ccc(-c3nc(Nc4ccccc4)c4ncn(-c5ccsc5)c4n3)cc2)CC1 | 22.6 | -0.3 | -8.3 | 0.0 | nt | nt
CCCOC(=O)CSC1=C(C#N)C(c2ccco2)C(C(=O)Nc2ccccc2)=C(C)N1 (stereo unspecified) | 5.5 | -0.2 | 18.5 | 0.1 | nt | nt
CCOc1cc(-c2cnoc2N)cc(OCC)c1OCC | 10.3 | 2.4 | -0.1 | 0.1 | nt | nt
CCCN1C(=O)/C(=C2\SC(=S)N(CCOC)C2=O)c2ccccc21 | 7.6 | 5.6* | 10.9 | 0.0 | 0.6 | -3.9
O=C(Nc1nc(-c2cc3ccccc3oc2=O)cs1)c1ccc(S(=O)(=O)N2CCc3ccccc32)cc1 | -18.6 | 5.0* | -5.2 | -0.2 | 0.1 | 4.0
CC(O)CC(=O)NNC(=S)Nc1ccc(Cl)c(Cl)c1 (stereo unspecified) | 2.7 | 0.0 | -0.6 | 0.0 | nt | nt
Cc1cc(Nc2ccc(Oc3ccccc3)cc2)nc(Nc2ccccn2)n1 | -14.9 | 5.9* | -11.5 | -0.2 | 0.1 | -2.1
COCCN1C(=O)/C(=C\c2cc(C)n(-c3ccc(Cl)cc3)c2C)C(C(=O)OC)=C1C | -6.0 | -0.5 | 14.6 | 0.1 | nt | nt
Cc1ccc2c(c1)CN(CCNC(=O)CCc1ccco1)CC(C)O2 (stereo unspecified) | -0.2 | 0.7 | 12.9 | 0.0 | nt | nt
O=C1NC2(CCCCCC2)Cc2ccccc21 | -14.4 | 7.9* | -6.1 | -0.2 | -0.3 | 0.6
CCNC(=S)N1CCC(NC(=O)C23CC4CC(CC(C4)C2)C3)CC1 | 11.9 | -0.1 | 9.7 | 0.2 | nt | nt
Oc1ccccc1-c1csc(Nc2ccccn2)n1 | -79.5 | 7.6* | -8.0 | -0.1 | -2.0 | -14.5
CCC(=O)Nc1ccc(NC(=O)/C=C/c2cc(Br)ccc2OC)cc1 | 7.2 | 9.6* | -4.5 | 0.0 | -0.2 | 1.3
O=C(O)CC(NCc1ccccc1[N+](=O)[O-])c1cccs1 (stereo unspecified) | -7.7 | -0.6 | 2.1 | -0.2 | nt | nt
Oc1cccc(Nc2nc(NCc3ccco3)c3ccccc3n2)c1 | 10.7 | 0.6 | 15.2 | -0.3 | nt | nt
CCCNC(=O)c1ccnc(NCCCN2CCCC2=O)c1 | 2.8 | 8.2* | 27.4 | 0.3 | -0.7 | -0.4
CC1(C)CC(=O)C2=C(C1)OC1=C(C(=O)CC(C)(C)C1)C2c1cc(Cl)cc(Cl)c1OCc1ccc(Cl)cc1Cl | 7.8 | 5.5* | -8.9 | 0.1 | 0.2 | 11.1
COc1ccc(C(=O)N2CCN(Cc3cc(OC)c(O)c(OC)c3)CC2)cc1OC | 1.5 | 0.7 | 37.4 | -0.1 | nt | nt
CCOC(=O)c1c(C)n(C)c2ccc(OCC(O)Cn3nnc4ccccc43)cc12 (stereo unspecified) | 12.1 | 6.0* | 12.1 | -0.2 | 0.1 | 4.1
N#Cc1ccccc1CSc1ncnc2sccc12 | 1.4 | 5.1* | 4.5 | 0.2 | 1.4 | 11.1
COc1ccc(-c2csc(Nc3ccccc3)n2)cc1F | -68.1 | 6.5* | 6.7 | 0.0 | 2.2 | 0.8
N#C/C(=C\c1ccccc1[N+](=O)[O-])c1nc(-c2ccccc2)cs1 | -1.7 | -2.6 | 4.2 | 0.0 | nt | nt
O=C(Cn1ncc2ccsc2c1=O)NCCCN1CCCC1=O | 7.6 | -0.5 | 0.5 | 0.0 | nt | nt
COc1ccc(C)cc1NC(=S)N1CCN(c2ccccn2)CC1 | -6.5 | 5.1* | -0.5 | -0.2 | 0.0 | -5.1
FC1(F)Oc2ccc(Nc3nccc(-c4cncc(N5CCOCC5)c4)n3)cc2O1 | -2.6 | -1.8 | 22.5 | 0.5 | nt | nt
COc1cc(/C=C2\SC(=S)NC2=O)cc(I)c1O | 5.9 | 0.0 | 12.9 | -0.2 | nt | nt
CN(C)/C=C1\N=C(c2ccccc2F)OC1=O | -11.7 | 6.9* | 6.9 | 0.0 | 0.6 | 9.0
O=C(CCC(=O)Nc1ccc(I)cc1)N/N=C/c1ccc(F)cc1 | 0.7 | 6.6* | 5.4 | -0.2 | -1.2 | -13.9
Cn1c2c(c(=O)n(C)c1=O)C(c1ccc(F)cc1)C1=C(CC(C)(C)CC1=O)N2 (stereo unspecified) | 10.2 | -0.4 | 2.9 | -0.1 | nt | nt

Assay outcomes: PubChem BioAssay, The Scripps Research Institute Molecular Screening Center
